PubChem BioAssay (Tox21)
Several values for one entry are separate records, joined by “and”; a condition that tells them apart may be missing. Equal entries are not always repeated. Results filed as inconclusive are left out. Some compounds were tested as several samples or in several runs, with calls that do not always agree. Activity calls are given as the source filed them. Unless noted, the call rests on the fitted dose curve; in most records, active means well fitted curve in the direction sought with a large enough effect in the repeat runs; inconclusive means weak or mixed curves; inactive means no such curve, though single readings can be large; an effect the other way counts as inactive or inconclusive.

system: not listed separately; assay: qHTS assay to identify small molecule agonists of the androgen receptor (AR) signaling pathway in the presence of an antagonist - cell viability counter screen (AID 1259379); conditions: MDA-kb2 viability, CellTiter-Fluor, 16 h; series mostly up to 92.4 µM; further: nearly all actives have a fitted effect of over 25% in size;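 on activity change, negative = cytotoxicity: MDA-kb2 human breast cancer cells carrying an MMTV luciferase reporter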
Procedure, shortened: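 Fluorescence from CellTiter-Fluor, added after 15 hr and read 1 hr later, gave cell viability. Cells were MDA-kb2 exposed to compounds (15 concentrations) in the presence of 3.0uM nilutamide at 37C, 0% CO2.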
On the % scale 0 is the no-effect control and ±100 the full control effect; potency means the concentration at half of the fitted maximal effect.

| Structure (SMILES) | Potency | activity change, negative = cytotoxicity |
| --- | --- | --- |
| CCCC/C=C/CCCCO | inactive |  |
| Cc1ccc(O)c(C(C)(C)C)c1 | inactive |  |
| COc1cccc(N)c1 | inactive |  |
| CSc1ccc(C(=O)c2[nH]c(=O)[nH]c2C)cc1 | inactive |  |
| CCCCCCCC[P+](CCCCCCCC)(CCCCCCCC)CCCCCCCC | 2.42 µM (active) |  |
| CCOc1ccc2nc3cc(N)ccc3c(N)c2c1 | inactive |  |
| NC(=NCCCCCCN=C(N)/N=C(\N)Nc1ccc(Cl)cc1)/N=C(\N)Nc1ccc(Cl)cc1 | 62.2 µM (active) and 60.8 µM (active) and inactive |  |
| CC(NN)c1ccccc1 (configuration not stated) |  | -0.324% [at 19 µM] (inactive) |
| C=CC(=O)OCCn1c(=O)n(CCOC(=O)C=C)c(=O)n(CCOC(=O)C=C)c1=O | 21.7 µM (active) |  |
| CCN(CCC#N)c1ccc(N=Nc2c(Cl)cc([N+](=O)[O-])cc2Cl)cc1 | 17.2 µM (active) |  |
| Oc1ccc2cc(SSc3ccc4cc(O)ccc4c3)ccc2c1 | 61.2 µM (active) and 61.1 µM (active) |  |
| CCCCC(CC)COC(=O)c1ccccc1C(=O)O (configuration not stated) | inactive |  |
| CC1=C(/C=C/C(C)=C/C=C/C(C)=C/C=O)C(C)(C)CCC1 | 60.8 µM (active) |  |
| [Cl][Au]([Cl])[Cl] | 54.5 µM (active) |  |

system: not listed separately; assay: qHTS assay to identify small molecule agonists of the estrogen receptor beta (ER-beta) signaling pathway - cell viability counter screen (AID 1259380); conditions: ER-beta-bla HEK293T viability, CellTiter-Glo luminescence, 16 h; series mostly up to 92.4 µM; further: nearly all actives have a fitted effect of over 30% in size
Procedure, shortened: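 Same-well viability counter screen. Cells: ER-beta-UAS-bla HEK293T, plated 6 hr before compound, in 2% charcoal-stripped FBS. Compound exposure 16 hr, 37C; viability by CellTiter-Glo luminescence after 30 min at room temperature.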

| Structure (SMILES) | Potency |
| --- | --- |
| Cc1c(C)c2c(c(C)c1O)CCC(C)(COc1ccc(CC3SC(=O)NC3=O)cc1)O2 (configuration not stated) | 11.9 µM (active) |
| CSc1ccc2c(c1)C(N1CCN(C)CC1)Cc1ccccc1S2 (configuration not stated) | 16.8 µM (active) |
| O=C(Nc1cccc([N+](=O)[O-])c1)c1cc2ccccc2cc1O | 30.6 µM (active) |
| Nc1ccc2c3c(cccc13)-c1ccccc1-2 | 49.1 µM (active) |
| CCc1cc(Cc2cc(CC)c(N)c(CC)c2)cc(CC)c1N | 27.3 µM (active) |
| O=c1[nH]sc2ccccc12 | 19.3 µM (active) |
| C=CC(=O)OCC(CO)(COC(=O)C=C)COC(=O)C=C | 13.7 µM (active) and 19.3 µM (active) |
| Fc1ccc([C@@H]2CCNC[C@H]2COc2ccc3c(c2)OCO3)cc1 | 33.5 µM (active) |
| N=C1N=C(N)c2cc3ccccc3cc21 | 21.7 µM (active) |
| CCCCCCCCCCCCCCCCCC[N+](C)(C)Cc1ccccc1 | 24.6 µM (active) |
| Cc1cc(O)c2ccccc2c1O | 13.3 µM (active) |
| Nc1ccc(N)c2ccccc12 | 24.3 µM (active) |
| Oc1c(Cl)cc(Cl)c2cccnc12 | 4.73 µM (active) |
| Clc1ccc2cc3ccccc3cc2c1 | inactive |
| CCCCCCCCOC(=O)c1ccc(O)cc1 | 54.3 µM (active) and 48.6 µM (active) |
| Oc1ccc(C2(c3ccc(O)cc3)CC3CC2C2CCCC32)cc1 (configuration not stated) | 26.2 µM (active) |
| CN1CCC(Nc2ncc3ncnc(Nc4ccc(F)c(Cl)c4)c3n2)CC1 | 11.9 µM (active) |
| CS(=O)(=O)CCNCc1ccc(-c2ccc3ncnc(Nc4ccc(OCc5cccc(F)c5)c(Cl)c4)c3c2)o1 | 13.3 µM (active) |
| CCCCCCCCCOC(=O)c1ccc(O)cc1 | 53.7 µM (active) |
| CCCCC(CC)COP(=O)(O)OCC(CC)CCCC (configuration not stated) | 68.7 µM (active) and 7.7 µM (active) |
| CCCCCCCCCCCC(=O)NCCCN(C)C | 54.5 µM (active) |
| Cc1cc(O)c(C(C)(C)C)cc1C(C)(C)C | 54.5 µM (active) |

molecular target: Androgen receptor (Homo sapiens) (UniProt P10275); assay: qHTS assay to identify small molecule agonists of the androgen receptor (AR) signaling pathway in the presence of an antagonist (AID 1259381; calls by dose curve; further: nearly all actives have a fitted effect of over 15% in size); conditions: MDA-kb2 MMTV-luciferase, AR agonist + nilutamide, 16 h; series mostly up to 92.4 µM
Sequence (P10275 whole entry, looked up): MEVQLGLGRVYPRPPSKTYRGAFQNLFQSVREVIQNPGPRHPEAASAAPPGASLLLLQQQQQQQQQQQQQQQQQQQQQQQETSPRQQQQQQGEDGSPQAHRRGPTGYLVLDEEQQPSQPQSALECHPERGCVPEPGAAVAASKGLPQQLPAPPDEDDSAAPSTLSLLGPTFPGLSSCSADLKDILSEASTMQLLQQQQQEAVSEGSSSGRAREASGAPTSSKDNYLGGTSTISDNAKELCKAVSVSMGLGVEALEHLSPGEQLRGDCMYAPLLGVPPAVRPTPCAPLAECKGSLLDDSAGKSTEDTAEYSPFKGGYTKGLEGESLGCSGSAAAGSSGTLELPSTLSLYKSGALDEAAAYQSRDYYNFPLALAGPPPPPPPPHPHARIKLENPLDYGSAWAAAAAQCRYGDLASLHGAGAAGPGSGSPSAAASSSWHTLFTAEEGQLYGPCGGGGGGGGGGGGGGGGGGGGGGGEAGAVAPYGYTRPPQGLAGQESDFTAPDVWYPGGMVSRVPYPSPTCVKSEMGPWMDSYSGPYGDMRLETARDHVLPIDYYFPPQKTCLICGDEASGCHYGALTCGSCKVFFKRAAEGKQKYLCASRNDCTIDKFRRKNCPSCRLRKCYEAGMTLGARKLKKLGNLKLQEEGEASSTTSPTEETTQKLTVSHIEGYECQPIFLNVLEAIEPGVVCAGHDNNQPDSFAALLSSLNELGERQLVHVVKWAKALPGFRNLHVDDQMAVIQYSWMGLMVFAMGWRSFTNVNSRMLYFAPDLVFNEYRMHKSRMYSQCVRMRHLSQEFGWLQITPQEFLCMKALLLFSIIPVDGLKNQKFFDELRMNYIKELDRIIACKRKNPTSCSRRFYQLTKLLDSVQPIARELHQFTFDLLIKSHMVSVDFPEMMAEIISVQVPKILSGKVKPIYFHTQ
Procedure, shortened: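 Cells are MDA-kb2 (human breast carcinoma, MMTV-luc, AR/GR responsive). Nilutamide is present at 3.0uM final throughout; compounds are added at 15 concentrations and incubated 16hr at 37C before ONE-Glo luminescence detection.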

| Structure (SMILES) | Potency |
| --- | --- |
| Cc1c(C)c2c(c(C)c1O)CCC(C)(COc1ccc(CC3SC(=O)NC3=O)cc1)O2 (configuration not stated) | inactive |
| O=C(Nc1cccc([N+](=O)[O-])c1)c1cc2ccccc2cc1O | inactive |
| Nc1ccc2c3c(cccc13)-c1ccccc1-2 | 49.1 µM (active) |
| C=CC(=O)OCC(CO)(COC(=O)C=C)COC(=O)C=C | inactive |
| Fc1ccc([C@@H]2CCNC[C@H]2COc2ccc3c(c2)OCO3)cc1 | inactive |
| CCCCCCCCCCCCCCCCCC[N+](C)(C)Cc1ccccc1 | inactive |
| Cc1cc(O)c2ccccc2c1O | inactive |
| Nc1ccc(N)c2ccccc12 | inactive |
| Clc1ccc2cc3ccccc3cc2c1 | inactive |
| Oc1ccc(C2(c3ccc(O)cc3)CC3CC2C2CCCC32)cc1 (configuration not stated) | inactive |
| CN1CCC(Nc2ncc3ncnc(Nc4ccc(F)c(Cl)c4)c3n2)CC1 | inactive |
| CS(=O)(=O)CCNCc1ccc(-c2ccc3ncnc(Nc4ccc(OCc5cccc(F)c5)c(Cl)c4)c3c2)o1 | inactive |
| CCCCCCCCCOC(=O)c1ccc(O)cc1 | inactive |
| CCCCCCCCCCCC(=O)NCCCN(C)C | inactive |
| Cc1cc(O)c(C(C)(C)C)cc1C(C)(C)C | inactive |

system: not listed separately; assay: qHTS assay to identify small molecule antagonists of the estrogen receptor beta (ER-beta) signaling pathway - cell viability counter screen (AID 1259382); conditions: ER-beta-UAS-bla HEK293T viability, CellTiter-Glo luminescence, 16 h; series mostly up to 92.4 µM; further: nearly all actives have a fitted effect of over 55% in size;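 on activity change, negative = cytotoxicity: HEK293T cells carrying ER-beta-UAS-bla reporter stimulated with estradiol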
Procedure, shortened: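 Following a 6 hr plating period, HEK293T cells carrying a UAS-driven beta-lactamase reporter under ER-beta control received compounds and 1nM E2 (final). After 16 hr at 37C and 2 hr substrate loading, CellTiter-Glo luminescence indicated viability.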

| Structure (SMILES) | Potency | activity change, negative = cytotoxicity |
| --- | --- | --- |
| Cc1c(C)c2c(c(C)c1O)CCC(C)(COc1ccc(CC3SC(=O)NC3=O)cc1)O2 (configuration not stated) | inactive |  |
| CSc1ccc2c(c1)C(N1CCN(C)CC1)Cc1ccccc1S2 (configuration not stated) | 16.8 µM (active) |  |
| O=C(Nc1cccc([N+](=O)[O-])c1)c1cc2ccccc2cc1O | 0.77 µM (active) |  |
| Nc1ccc2c3c(cccc13)-c1ccccc1-2 | 49.1 µM (active) |  |
| CCc1cc(Cc2cc(CC)c(N)c(CC)c2)cc(CC)c1N | 48.6 µM (active) |  |
| O=c1[nH]sc2ccccc12 | 27.3 µM (active) |  |
| C=CC(=O)OCC(CO)(COC(=O)C=C)COC(=O)C=C | 19.4 µM (active) and 19.3 µM (active) |  |
| Fc1ccc([C@@H]2CCNC[C@H]2COc2ccc3c(c2)OCO3)cc1 | 26.6 µM (active) |  |
| N=C1N=C(N)c2cc3ccccc3cc21 | 38.6 µM (active) |  |
| CCCCCCCCCCCCCCCCCC[N+](C)(C)Cc1ccccc1 | 27.6 µM (active) |  |
| CCCC/C=C/CCCCO | inactive |  |
| Cc1ccc(O)c(C(C)(C)C)c1 | inactive |  |
| Cc1cc(O)c2ccccc2c1O | 23.7 µM (active) |  |
| Nc1ccc(N)c2ccccc12 | 27.3 µM (active) |  |
| Oc1c(Cl)cc(Cl)c2cccnc12 | 11.9 µM (active) |  |
| Clc1ccc2cc3ccccc3cc2c1 | inactive |  |
| CCCCCCCCOC(=O)c1ccc(O)cc1 | 43.1 µM (active) |  |
| Oc1ccc(C2(c3ccc(O)cc3)CC3CC2C2CCCC32)cc1 (configuration not stated) | 26.2 µM (active) |  |
| CC(NN)c1ccccc1 (configuration not stated) |  | 1.73% [at 19 µM] (inactive) |
| CS(=O)(=O)CCNCc1ccc(-c2ccc3ncnc(Nc4ccc(OCc5cccc(F)c5)c(Cl)c4)c3c2)o1 | 13.3 µM (active) |  |
| Oc1ccc2cc(SSc3ccc4cc(O)ccc4c3)ccc2c1 | inactive |  |
| CCCCCCCCCOC(=O)c1ccc(O)cc1 | 53.7 µM (active) |  |
| CC1=C(/C=C/C(C)=C/C=C/C(C)=C/C=O)C(C)(C)CCC1 | 30.5 µM (active) |  |
| CCCCC(CC)COP(=O)(O)OCC(CC)CCCC (configuration not stated) | 68.7 µM (active) and 68.6 µM (active) |  |
| CCCCCCCCCCCC(=O)NCCCN(C)C | 54.5 µM (active) |  |
| Cc1cc(O)c(C(C)(C)C)cc1C(C)(C)C | 61.1 µM (active) |  |
